High-throughput results as filed in PubChem.
CHT allo act: allosterically activates the human high affinity choline transporter | actives 0.49% (n = 310,000) | CHT-expressing cells, membrane potential dye, choline EC20; stronger effect = higher value; LV-AA mutant CHT in HEK293 cells | AID 488977 | Q9GZV3 | B-score at 10 µM;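 active = initial fluorescence not abnormally high and integrated response B-score, plate-corrected, over 3 SD above library mean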
EP2 modulator: modulators of human EP2 prostaglandin E2 receptor; P43116; EP2-expressing cells, cAMP HTRF FRET, PGE2 co-stimulation; induction, % at 25 µM; actives 0.83% (n = 260,000);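 active = compounds whose cAMP rise, as percent of the full-agonist control response, exceeds 60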;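 note: rat C6 glioma line stably carrying human EP2 under a CMV promoter; the protocol text gives 20 µM as final concentration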
Target sequence (P43116 whole entry, looked up): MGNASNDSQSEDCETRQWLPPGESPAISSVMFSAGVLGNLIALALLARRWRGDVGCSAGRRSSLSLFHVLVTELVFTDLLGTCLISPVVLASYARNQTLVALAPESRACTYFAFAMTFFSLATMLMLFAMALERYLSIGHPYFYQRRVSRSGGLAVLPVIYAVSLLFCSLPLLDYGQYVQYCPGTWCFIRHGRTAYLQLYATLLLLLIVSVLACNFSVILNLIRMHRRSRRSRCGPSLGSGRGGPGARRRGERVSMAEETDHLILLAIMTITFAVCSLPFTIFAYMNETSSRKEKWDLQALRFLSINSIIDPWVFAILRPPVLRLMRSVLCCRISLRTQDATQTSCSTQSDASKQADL
CHT inh: inhibits the human high affinity choline transporter; CHT-expressing cells, membrane potential dye, choline response; stronger effect = lower value; B-score at 10 µM; actives 0.86% (n = 310,000);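 active = B-score over 3 SD under the library average, and starting fluorescence ratio not unusually high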;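 note: choline stimulus applied at its EC90 after an EC20 pre-addition; B-score computed on integrated fluorescence ratio after choline addition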
EP2 antag: blocks the human prostaglandin E2 receptor EP2. P43116. C6 glioma cells expressing human EP2, cAMP TR-FRET; cells stimulated with saturating PGE2. inhibition, % at 25 µM. actives 0.52% (n = 260,000). AID 1422;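 active = percent inhibition above 40 after rounding to a whole number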;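 note: rat C6 glioma host cells with rolipram phosphodiesterase inhibitor present; the protocol text gives 20 µM as final concentration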
Of the large screens only hits and unclear results are named; the others gave an inactive call. Only some compounds are listed: those with a hit (about 2.1% of all), similar ones and a draw of the others.

CCOC(=O)C1(c2ccccc2)CCN(CC(=O)Nc2cccc3ccccc23)CC1	EP2 modulator 63
Cn1c(O)c(C=Nc2ccccc2Sc2ccccc2)c(=O)n(C)c1=O	EP2 modulator 61
CCCCN1C(=O)/C(=C/C=C/c2ccco2)C(=O)NC1=S	none (no result: CHT allo act, CHT inh)
O=C1C(Cl)=C(Cl)C(=O)C(Cl)=C1Cl	EP2 antag 109 (no result: CHT allo act, CHT inh)
Cc1ccc(C2=CCN(CC(=O)Nc3ccc4c(c3)OCCO4)CC2)o1	none (no result: CHT allo act, CHT inh, EP2 antag)
CCCCC[CH2][Hg][n+]1c[nH]c2nc(N)[nH]c(=S)c21	EP2 antag 100 (no result: CHT allo act, CHT inh)
CC(=O)O[C@@H]1C[C@@]2(C)[C@H](c3ccoc3)C[C@H]3O[C@]32[C@]2(C)C(=O)C(O)=C3C(C)(C)C(=O)C=C[C@]3(C)C12 (stereo partly specified)	none (no result: CHT allo act, CHT inh)
Cc1[nH]c2ccc(F)cc2c1CC(=O)N(CCN(C)C)Cc1cccnc1	none (no result: CHT allo act, CHT inh)
Cc1ccc(-c2cc(-c3ccccc3)cc(-c3ccccc3)[n+]2-c2ccccc2)cc1	none (no result: EP2 modulator, EP2 antag)
Cn1ccnc1C1(O)CC2CCC(C1)N2CC(=O)Nc1ccc(F)cc1 (stereo unspecified)	none (no result: CHT allo act, CHT inh, EP2 antag)
CCc1ccc(N2C(=O)NC(=O)/C(=C\C=C\c3ccco3)C2=O)cc1	EP2 antag 61
COc1cc(OC)c(OC)cc1CNCCc1cccc(F)c1	none (no result: EP2 modulator, EP2 antag)
CC(C)c1ccc(N2C(=O)NC(=O)/C(=C/C=C/c3ccco3)C2=O)cc1	EP2 antag 59
c1ccc(-c2cc(-c3ccccc3)[n+](-c3ccccc3)c(-c3ccccc3)c2)cc1	EP2 antag 64
Nc1nonc1-c1cnon1	none (no result: CHT allo act, CHT inh)
COCCc1ncc(CN2C3CCC2CC(O)(c2ccc(F)cc2)C3)cn1 (stereo unspecified)	none (no result: CHT allo act, CHT inh)
COc1ccc(CNCCc2cccc(F)c2)c2ccccc12	CHT inh -7.2 (no result: EP2 modulator, EP2 antag)
Cc1ccc(C2=CCN(CC(=O)N(C)C3CCCCC3)CC2)o1	none (no result: CHT allo act, CHT inh, EP2 antag)
CN1CCN(C2CC3(C)C(CCC4C3CCC3(C)C(O)C(N5CCN(C)CC5)CC43)CC2O)CC1 (stereo unspecified)	none (no result: CHT allo act, CHT inh)
CC(=O)N1CCCc2cc(C(O)CN3CC=C(c4ccccc4)CC3)ccc21 (stereo unspecified)	none (no result: CHT allo act, CHT inh)
CC(C)(C)C(=O)c1cn(Cc2ccc(C#N)cc2)c2ccccc12	none (no result: CHT allo act, CHT inh)
O=C(O)C[C@@H]1NCc2cc3ccccc3nc21	none (no result: CHT allo act, CHT inh)
CC(C)(C)n1nnnc1CN1C2CCC1CC(O)(c1ccc(F)cc1)C2 (stereo unspecified)	none (no result: CHT allo act, CHT inh)
CCCc1ncc(CN2C3CCC2CC(O)(c2ccc(F)cc2)C3)cn1 (stereo unspecified)	none (no result: CHT allo act, CHT inh)
CCCn1cc(CN2C3CCC2CC(O)(c2ccccc2F)C3)cn1 (stereo unspecified)	none (no result: CHT allo act, CHT inh)
COc1ccc(-c2nc(C)sc2CC(=O)N(CCN(C)C)C2CCCC2)cc1	none (no result: CHT allo act, CHT inh)
COC(=O)[C@@H]1C(=O)[C@H](C(=O)OC)[C@@H]2CC[C@H]1N2C	EP2 antag 43 (no result: CHT allo act, CHT inh)
Cn1c(O)c(C=Nc2ccc(Br)cc2)c(=O)n(C)c1=O	none (no result: EP2 modulator, EP2 antag)
CCC(C)N1CCN(Cc2ccc(C)cc2)CC1 (stereo unspecified)	none (no result: CHT allo act, CHT inh)
Cc1ccc(N2C(=O)NC(=O)/C(=C/C=C/c3ccco3)C2=O)cc1	EP2 antag 114
C[C@@H](O)CN(CCN(C[C@@H](C)O)C[C@@H](C)O)C[C@@H](C)O.O=[N+]([O-])O.[Cu]	EP2 antag 41 (no result: CHT allo act, CHT inh)
O=C1NC(=O)N(Cc2ccccc2)C(=O)/C1=C\c1ccco1	none
O=C(O)C(O)(c1ccc(-c2ccccc2)cc1)c1ccc(-c2ccccc2)cc1	EP2 antag 41 (no result: CHT allo act, CHT inh)
Cc1nc(CC(=O)N(CCN(C)C)Cc2ccccc2F)cs1	none (no result: CHT allo act, CHT inh)
Cc1cc(C)cc(N2C(=O)NC(=O)/C(=C\C=C\c3ccco3)C2=O)c1	EP2 antag 87
C[C@]12Cc3cnc(-c4ccccc4)nc3C[C@@H]1CC[C@H]1[C@H]2CC[C@@]2(C)[C@H]1CC[C@]2(C)O	EP2 antag 49 (no result: CHT allo act, CHT inh)
Cc1cc[c]([Sb]2[O][C@H]([C@H](O)[C@H](O)C(=O)O)[C@@H](CO)[O]2)cc1	EP2 antag 49 (no result: CHT allo act, CHT inh)
O=C1NC(=O)N(Cc2ccc(F)cc2)C(=O)/C1=C\C=C\c1ccco1	EP2 antag 78
Oc1c(Cl)c(Cl)c(Cl)c(Cl)c1Cl (tested in a mixture with another compound)	EP2 antag 65 (no result: CHT allo act, CHT inh)
C#CCOc1ccc(CN2C3CCC2CC(O)(c2ccc(F)cc2)C3)cc1 (stereo unspecified)	none (no result: CHT allo act, CHT inh)
Cc1c([C@@H](C)[C@H]2NC[C@H](C)C[C@@H]2O)ccc2c1C[C@@H]1[C@@H]2CC=C2C[C@@H](O)CC[C@@]21C	EP2 antag 43 (no result: CHT allo act, CHT inh)
OCC[n+]1c2ccccc2nc2ccc(N3CCOCC3)cc21	EP2 antag 101
